Experimental data taken from PubChem BioAssay (NCI).
Compounds without any hit were thinned out: in the full panel of roughly 83,000, 20% have a hit.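 The endpoint reported here, percent growth, reads 100 for growth as untreated, 0 for no net growth and -100 for all cells dead.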 Active and inactive are the calls of the source. How the source made its calls: active means growth percent below 10; inactive means the rest.

Experiments:
Test in all cases: NCI-60 one-dose screen, 48 h (100 = growth as untreated, 0 = no growth, -100 = all killed)
Details in all cases: 10 µM unless noted
[1] = test system: NCI-H23 lung
[2] = test system: NCI-H226 lung
[3] = test system: HOP-62 NSCLC
[4] = test system: NCI-H460 lung
[5] = test system: HOP-92 NSCLC
[6] = test system: NCI-H522 lung
[7] = test system: A549/ATCC NSCLC
[8] = test system: 786-0 renal
[9] = test system: COLO 205 colon
[10] = test system: DU-145 prostate
[11] = test system: K-562 leukemia
[12] = test system: MALME-3M melanoma
[13] = test system: MDA-MB-231 breast
[14] = test system: RXF 393 renal
[15] = test system: SF-268 CNS
[16] = test system: SF-295 CNS
[17] = test system: SF-539 CNS
[18] = test system: UACC-257 melanoma
[19] = test system: M14 melanoma
[20] = test system: NCI-H322M lung

Measured: growth

CCOC(=O)C1CCNC(=O)C1=O (configuration not stated)
inactive: [1] 107% | [2] 97% | [3] 112% | [4] 113% | [5] 102% | [6] 116% | [7] 109% | [8] 98% | [9] 114% | [10] 115% | [11] 109% | [12] 126% | [13] 106% | [14] 108% | [15] 108% | [16] 122% | [17] 112% | [18] 126% | [19] 108%

COc1cc(Cn2cc3c(c2)-c2oncc2CC3)cc(OC)c1OC
inactive: [1] 15.7% | [2] 17.7% | [3] 42.1% | [5] 56.4% | [7] 29.6% | [8] 12.8% | [11] 12% | [12] 56.5% | [13] 28.9% | [14] 46.1% | [15] 18.4% | [18] 81.2% | [19] 10.7%
active: [4] 3.87% | [6] -20% | [9] -67.2% | [10] -11% | [16] -3.52%

C=C[C@@H]1C[C@H](O)Cc2c(C)cc(C)cc2N1
inactive: [1] 97.6% | [2] 104% | [3] 91.5% | [4] 102% | [5] 75.1% | [6] 101% | [7] 98.3% | [8] 98.8% | [9] 106% | [10] 102% | [11] 92% | [12] 103% | [13] 101% | [14] 108% | [15] 97.5% | [16] 91.9% | [17] 92.3% | [18] 97.6% | [19] 98.9%

CC(C)(C)NCCC(O)c1cc2c(Cl)cc(Cl)cc2c2cc(C(F)(F)F)ccc12 (configuration not stated)
active: [1] -78.6% | [2] -73.8% | [3] -87.1% | [4] -73.6% | [5] -62.1% | [7] -88.2% | [8] -65.5% | [9] -87.3% | [10] -95.1% | [11] -72.2% | [12] -53.3% | [13] -74.4% | [14] -95.9% | [15] -88.6% | [17] -82.2% | [18] -81.7% | [19] -77.4%

O=[N+]([O-])c1ccc(-c2cn(-c3ccccc3)c(-c3ccccc3)n2)cc1
inactive: [1] 78.7% | [20] 40.5% | [3] 62.4% | [4] 35.3% | [5] 81.2% | [6] 44.6% | [7] 55.6% | [8] 92.5% | [9] 101% | [10] 109% | [11] 62.5% | [12] 141% | [13] 49.5% | [14] 65.3% | [15] 91.4% | [17] 116%
active: [16] -21.1% | [18] -2.3%

CCO/C=N/C1=C(C#N)C(c2ccc(Cl)cc2)c2c(c3ccccc3n(C)c2=O)O1 (configuration not stated)
inactive: [1] 80.3% | [2] 91.3% | [3] 64.6% | [4] 79.9% | [5] 79.2% | [6] 58.7% | [7] 63.4% | [9] 71.5% | [10] 95.1% | [11] 19.6% | [12] 55.7% | [13] 51.2% | [14] 56.8% | [15] 80% | [16] 57.3% | [17] 72.2% | [18] 90.3% | [19] 57.2%

COc1ccc(-c2c(-c3cc(OC)c4c(c3)OCO4)noc2N)cc1
active: [4] 4.43% | [6] 4.5% | [9] -88.9% | [10] -7.24% | [11] 8.5% | [13] -3.97% | [14] 8.2% | [16] 2.31% | [17] 0.998%
inactive: [1] 40.6% | [2] 22.8% | [3] 10.3% | [5] 35.4% | [7] 13.3% | [8] 14.5% | [12] 54.4% | [15] 16.6% | [18] 74.6% | [19] 12%

COc1ccc(C(=O)c2cc(OC)c(OC)c(OC)c2OC)cc1O
inactive: [1] 44.2% | [2] 86.8% | [3] 42% | [4] 13.7% | [5] 60.4% | [7] 50.6% | [8] 51% | [9] 86% | [10] 35.6% | [11] 27.6% | [12] 23% | [13] 56% | [14] 40% | [15] 38.9% | [16] 33.3% | [17] 23.8% | [18] 79.9% | [19] 10.9%
active: [6] -0.0983%

COc1cc(C2C3=C(COC3=O)Nc3cc4c(cc32)OCO4)cc2c1OCO2 (configuration not stated)
active: [4] 2.94% | [6] 5.26% | [9] -51.5% | [10] -19.5% | [11] 7.92% | [16] 5.02% | [17] -0.0643% | [19] 5.48%
inactive: [1] 40.3% | [2] 19.2% | [3] 36% | [5] 40.6% | [7] 11.9% | [8] 19.9% | [12] 53.8% | [13] 11.1% | [14] 18.5% | [15] 20.1% | [18] 65.1%

COc1cc(C(=O)/C=C/c2c(C)n([O-])c3ccc(C(F)(F)F)cc3[n+]2=O)cc(OC)c1OC
inactive: [1] 98.2% | [2] 81.6% | [3] 118% | [4] 116% | [5] 87.3% | [7] 94.1% | [8] 101% | [9] 46.2% | [10] 91.3% | [11] 52.9% | [12] 106% | [13] 99.6% | [15] 96.1% | [16] 105% | [17] 96.5% | [18] 74.2% | [19] 88.9%
active: [6] -82.1% | [14] -35.4%

COc1cc(NC(N)=NCCC(C)(C)c2ccc(C(F)(F)F)cc2)ncc1C#N
inactive: [2] 55.5% | [3] 54.5% | [7] 27.2% | [8] 36% | [10] 39.6% | [13] 26% | [14] 33.4% | [15] 44.1% | [16] 25.9% | [17] 61.1%
active: [1] 6.42% | [4] 6.06% | [5] -3.76% | [9] -83.6% | [11] -18.1% | [12] -77.9% | [18] -0.602% | [19] -73.7%

COc1cc(Nc2nc(N[C@H]3CCCC[C@@H]3N)nc3cc[nH]c(=O)c23)cc(OC)c1
active: [2] -13.5% | [5] -10.1% | [6] -9.29% | [17] -3.04% | [18] 7.33%
inactive: [1] 30.2% | [3] 47.6% | [4] 27.6% | [7] 19.1% | [8] 40.4% | [9] 18.8% | [10] 41.7% | [11] 24.6% | [12] 91.6% | [13] 38.4% | [14] 10.9% | [15] 48.1% | [19] 40.2%

COc1ccc(-c2c(N)n[nH]c2-c2cc(OC)c(OC)c(OC)c2)cc1
active: [4] 6.89% | [6] -21.3% | [9] 4.54% | [14] -1.72% | [17] 1.66% | [19] 5.82%
inactive: [1] 36.9% | [2] 82.7% | [3] 41.1% | [5] 70.1% | [7] 25.9% | [8] 33.7% | [10] 11% | [11] 19.3% | [12] 39.3% | [13] 28% | [15] 34.9% | [16] 12.8% | [18] 59.2%

Brc1cccc(-c2cc(-c3ccc4nccnc4c3)[nH]n2)c1
active: [4] 4.81% [25 µM] | [9] -24.7% [25 µM] | [14] -12.8% [25 µM] | [16] 7.1% [25 µM] | [17] -35.2% [25 µM]
inactive: [1] 46.5% [25 µM] | [2] 22.4% [25 µM] | [3] 30.1% [25 µM] | [5] 55.5% [25 µM] | [7] 31.2% [25 µM] | [8] 35.1% [25 µM] | [10] 17.7% [25 µM] | [11] 11.9% [25 µM] | [12] 59.2% [25 µM] | [13] 28.3% [25 µM] | [15] 41.1% [25 µM] | [18] 91.2% [25 µM] | [19] 23.5% [25 µM]

COc1ccc(NC(=O)c2c(Nc3ccc(OC)cc3OC)n[nH]c2N)c(OC)c1
inactive: [1] 91.7% | [2] 89.9% | [3] 94.3% | [4] 107% | [6] 79.3% | [7] 96.8% | [8] 107% | [9] 100% | [10] 108% | [11] 95.6% | [12] 107% | [13] 72.7% | [14] 81.1% | [15] 102% | [16] 92.1% | [17] 116% | [18] 114% | [19] 89.6%

Cc1cc(C)n(-c2nnc3n2N=C(c2ccc(-c4ccccc4)cc2)CS3)n1
active: [5] -2.12% | [11] 6.94% | [14] 5.5%
inactive: [1] 75.7% | [2] 68.4% | [3] 54.7% | [4] 45.1% | [6] 29.2% | [7] 31.5% | [8] 59.9% | [9] 39.8% | [10] 66.2% | [12] 43.5% | [13] 51.1% | [15] 56.7% | [17] 38.7% | [18] 53.7% | [19] 30%

O=C(Nc1cccc(-n2cc(-c3ccncc3)c(-c3ccc(Cl)c(O)c3)n2)c1)Nc1ccc(Cl)c(Cl)c1
active: [4] 6.5% | [5] -20.2% | [6] -6.8% | [7] 4.51% | [13] -0.72% | [14] 4.46% | [18] -17.3%
inactive: [1] 13.5% | [2] 24.7% | [3] 34.4% | [8] 30.1% | [9] 30.2% | [10] 25.9% | [11] 11.4% | [12] 10.3% | [15] 29.1% | [17] 37% | [19] 17.2%
